Columns and labels:
Conditions in all cases: concentration: 1 μM,replicates: in singlicate; n = 1
ASK2 = test system: T1, ASK2
T1 construct: gene MAP3K6

AURKA = test system: AURKA
AURKB = test system: AURKB
AURKC = test system: AURKC
AXL = test system: AXL
BIKE = test system: T2, BIKE
T2 construct: gene BMP2K

BLK = test system: BLK
BMPR1A = test system: BMPR1A
BMPR1B = test system: BMPR1B
BMPR2 = test system: BMPR2
BMX = test system: BMX
BRAF = test system: BRAF
BRK = test system: T3, BRK
T3 construct: gene PTK6

BRSK1 = test system: BRSK1
BRSK2 = test system: BRSK2
BTK = test system: BTK
BUB1 = test system: BUB1
CAMK1B = test system: CAMK1B
CAMK1D = test system: CAMK1D
CAMK1G = test system: CAMK1G
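Note: KINOMEscan kinase panel screen.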

| Structure (SMILES) | %Inh (ASK2) [%] | %Inh (AURKA) [%] | %Inh (AURKB) [%] | %Inh (AURKC) [%] | %Inh (AXL) [%] | %Inh (BIKE) [%] | %Inh (BLK) [%] | %Inh (BMPR1A) [%] | %Inh (BMPR1B) [%] | %Inh (BMPR2) [%] | %Inh (BMX) [%] | %Inh (BRAF) [%] | %Inh (BRK) [%] | %Inh (BRSK1) [%] | %Inh (BRSK2) [%] | %Inh (BTK) [%] | %Inh (BUB1) [%] | %Inh (CAMK1B) [%] | %Inh (CAMK1D) [%] | %Inh (CAMK1G) [%] |
| --- | --- | --- | --- | --- | --- | --- | --- | --- | --- | --- | --- | --- | --- | --- | --- | --- | --- | --- | --- | --- |
| CCN1CCN(CCCC(=O)Nc2n[nH]c3nc(-c4ccc(O)cc4)c(Br)cc23)CC1 [SB-731579] | 49 | 0 | 5 | 0 | 57 | 9 | 0 | 0 | 15 | 12 | 0 | 81 | 0 | 50 | 54 | 0 | 5 | 65 | 17 | 0 |
| CC(C(=O)NC1CCN(c2ccnc(Nc3ccc(F)cc3)n2)C1)c1ccc(Cl)cc1 (centres unmarked) [GSK1379713] | 0 | 0 | 36 | 47 | 11 | 16 | 32 | 0 | 0 | 0 | 0 | 0 | 0 | 5 | 0 | 0 | 18 | 37 | 8 | 13 |
| COc1cc2ncn(-c3cc(OCC4CCCCC4)c(C(N)=O)s3)c2cc1OC [GSK204559] | 8 | 0 | 13 | 60 | 0 | 90 | 33 | 0 | 0 | 5 | 10 | 0 | 8 | 30 | 45 | 0 | 17 | 6 | 16 | 11 |
| OCCn1cc(-c2cnc3nnn(Cc4ccc5ncccc5c4)c3n2)cn1 | 0 | 0 | 0 | 0 | 0 | 0 | 4 | 7 | 0 | 0 | 0 | 1 | 0 | 22 | 0 | 0 | 0 | 0 | 4 | 0 |
| COc1cccc(CNC(=O)NC2CCN(c3ccnc(Nc4cc(OC)c(OC)c(OC)c4)n3)C2)c1 (centres unmarked) [GSK1379765] | 0 | 85 | 91.4 | 79 | 30 | 53 | 9 | 0 | 0 | 23 | 23 | 0 | 34 | 0 | 0 | 42 | 81 | 35 | 17 | 0 |
| CSc1nccc(-c2c(-c3ccc(F)cc3)ncn2CCCN2CCOCC2)n1.Cl [SB-217146] | 0 | 7 | 35 | 0 | 0 | 0 | 0 | 0 | 4 | 39 | 0 | 4 | 0 | 0 | 0 | 0 | 14 | 0 | 12 | 0 |
| CC(=O)Nc1nc2cnc(Nc3cc(NC(=O)c4cccc(CC(C)(C)C#N)c4)ccc3C)nc2s1 | 0 | 11 | 3 | 0 | 20 | 0 | 32 | 0 | 2 | 0 | 9 | 99.9 | 0 | 23 | 14 | 51 | 30 | 0 | 8 | 0 |
| CNC(=O)c1ccccc1Nc1nc(Nc2cccc(CS(C)(=O)=O)c2)ncc1C.O=CO [GSK1520489] | 13 | 100 | 99.9 | 96.8 | 100 | 99.2 | 99.6 | 0 | 99.9 | 99.3 | 97.2 | 59 | 99.7 | 65 | 79 | 95.4 | 88 | 14 | 40 | 29 |
| COC(=O)c1cccc(NC(=O)NC2CCN(c3ccnc(Nc4cc(OC)c(OC)c(OC)c4)n3)C2)c1 (centres unmarked) [GSK1379767] | 0 | 72 | 39 | 73 | 0 | 60 | 0 | 11 | 0 | 26 | 30 | 0 | 8 | 0 | 0 | 37 | 48 | 38 | 14 | 0 |
| CC(=O)Nc1ccc(-c2cc3ncnc(SCC(=O)O)c3s2)cc1 | 0 | 4 | 97.1 | 32 | 36 | 19 | 0 | 8 | 0 | 7 | 0 | 4 | 0 | 28 | 3 | 0 | 47 | 0 | 0 | 19 |
| FC(F)(F)c1cc(Br)cc(Nc2nccc(-c3cnn4ncccc34)n2)c1 [GW810578] | 25 | 9 | 16 | 16 | 3 | 29 | 0 | 8 | 7 | 0 | 10 | 0 | 0 | 0 | 0 | 0 | 16 | 29 | 5 | 18 |
| O=C(Nc1cccc(C(F)(F)F)c1)c1cccc(Oc2ccc3nccn3n2)c1 | 21 | 5 | 9 | 6 | 31 | 15 | 6 | 0 | 12 | 21 | 8 | 76 | 4 | 31 | 100 | 0 | 12 | 0 | 3 | 0 |
| Cl.c1ccc(Oc2ccc(Nc3ccnc4cc(-c5ccc(CN6CCNCC6)o5)ccc34)cc2)nc1 [GW567142] | 0 | 20 | 77 | 27 | 0 | 0 | 86 | 0 | 0 | 2 | 4 | 0 | 92.7 | 0 | 0 | 76 | 38 | 0 | 20 | 0 |
| CCn1c(-c2nonc2N)nc2cncc(Br)c21 [SB-738004] | 0 | 14 | 17 | 0 | 22 | 23 | 0 | 0 | 17 | 58 | 27 | 0 | 10 | 0 | 0 | 47 | 93.7 | 34 | 15 | 16 |
| CC(=O)c1c(-c2ccncc2)[nH]c(-c2ccncc2)c1C [GW493036] | 0 | 0 | 16 | 5 | 17 | 23 | 38 | 0 | 0 | 24 | 0 | 19 | 3 | 0 | 0 | 7 | 84 | 0 | 20 | 0 |
| Cc1n[nH]c2cc(Nc3ccnc(Nc4cccc(CN5CCOCC5)c4)n3)ccc12 [GW682569] | 0 | 98.9 | 55 | 93.5 | 35 | 98.1 | 0 | 0 | 87 | 6 | 11 | 0 | 47 | 0 | 0 | 60 | 36 | 37 | 26 | 1 |
